From PMC5540273 (PLoS ONE, 2017)

Legend:
Conditions in all cases: concentration: 1 μM, replicates: in singlicate; n = 1
MYO3B = tested on: MYO3B
NDR1 = tested on: T1, NDR1
T1 construct: gene STK38

NDR2 = tested on: NDR2
NEK10 = tested on: NEK10
NEK11 = tested on: NEK11
NEK1 = tested on: NEK1
NEK2 = tested on: NEK2
NEK3 = tested on: NEK3
NEK4 = tested on: NEK4
NEK5 = tested on: NEK5
NEK6 = tested on: NEK6
NEK7 = tested on: NEK7
NEK9 = tested on: NEK9
NIK = tested on: T2, NIK
T2 construct: gene MAP3K14

NIM1 = tested on: T3, NIM1
T3 construct: gene MGC42105

NLK = tested on: NLK
OSR1 = tested on: T4, OSR1
T4 construct: gene OXSR1

PAK1 = tested on: PAK1
PAK2 = tested on: PAK2
PAK3 = tested on: PAK3
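Also: KINOMEscan kinase panel screen.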

| SMILES | %Inh (MYO3B) | %Inh (NDR1) | %Inh (NDR2) | %Inh (NEK10) | %Inh (NEK11) | %Inh (NEK1) | %Inh (NEK2) | %Inh (NEK3) | %Inh (NEK4) | %Inh (NEK5) | %Inh (NEK6) | %Inh (NEK7) | %Inh (NEK9) | %Inh (NIK) | %Inh (NIM1) | %Inh (NLK) | %Inh (OSR1) | %Inh (PAK1) | %Inh (PAK2) | %Inh (PAK3) |
| --- | --- | --- | --- | --- | --- | --- | --- | --- | --- | --- | --- | --- | --- | --- | --- | --- | --- | --- | --- | --- |
| COc1cc2c(cc1OCCN1CCN(C)CC1)ncc1c3ccc(C#N)cc3[nH]c21 | 0% | 52% | 0% | 15% | 0% | 0% | 48% | 33% | 0% | 0% | 7% | 0% | 0% | 76% | 64% | 0% | 0% | 24% | 39% | 0% |
| Fc1ccc(-c2nn3c(OCC(F)(F)F)cccc3c2-c2ccncc2)cc1 [GW514784] | 0% | 11% | 44% | 11% | 44% | 2% | 8% | 0% | 0% | 2% | 0% | 0% | 4% | 56% | 0% | 65% | 20% | 0% | 0% | 0% |
| O=c1cc(N2CCOCC2)nc2n(Cc3cccc(Cl)c3Cl)c(C3CC3)nn12 [GSK2358994] | 0% | 0% | 0% | 20% | 0% | 0% | 7% | 5% | 11% | 0% | 8% | 21% | 0% | 0% | 0% | 22% | 0% | 16% | 0% | 0% |
| [2H]C([2H])(c1cccc(C(F)(F)F)c1C)n1ccn2c(=O)nc(N3CCOCC3)cc12 [GSK2336394] | 0% | 0% | 0% | 7% | 0% | 0% | 0% | 1% | 27% | 4% | 0% | 0% | 53% | 0% | 13% | 0% | 9% | 0% | 12% | 13% |
| CC(C)Oc1ccc2c(-c3ccnc(Nc4ccc(N5CCN(C)CC5)cc4)n3)cnn2n1 [GW696155] | 0% | 86% | 52% | 97.6% | 86% | 86% | 93.3% | 98.5% | 10% | 100% | 99.8% | 92.6% | 92.9% | 21% | 75% | 47% | 87% | 83% | 53% | 28% |
| Cc1cn2c(=O)cc(N3CCOCC3)nc2n1Cc1cccc(Cl)c1Cl [GSK2334006] | 0% | 10% | 0% | 10% | 0% | 0% | 14% | 0% | 4% | 14% | 18% | 0% | 8% | 0% | 7% | 9% | 1% | 12% | 10% | 15% |
| NS(=O)(=O)c1cccc(-c2ccc3ncc(N4CCOCC4)nc3c2)c1 [GSK1535721] | 0% | 21% | 0% | 0% | 0% | 0% | 12% | 0% | 0% | 8% | 0% | 0% | 0% | 0% | 0% | 8% | 0% | 17% | 0% | 0% |
| COc1ccc(CNC(=O)NC2CCN(c3ccnc(Nc4ccc(OC)cc4)n3)C2)cc1 (stereo not drawn) [GSK1379727] | 0% | 0% | 42% | 15% | 11% | 0% | 0% | 8% | 12% | 13% | 0% | 0% | 6% | 17% | 33% | 24% | 0% | 0% | 0% | 0% |
| NS(=O)(=O)c1cccc(-c2ccc3nccc(-c4cccc(S(N)(=O)=O)c4)c3c2)c1 [GW867253] | 0% | 41% | 19% | 20% | 8% | 0% | 0% | 29% | 0% | 7% | 0% | 0% | 0% | 32% | 0% | 0% | 0% | 7% | 53% | 0% |
